# Rce1 inhib = yeast Rce1p protease inhibitors, primary screen, biochemical, fluorescence, cell-free homogeneous. CAAX prenyl protease 2 (Saccharomyces cerevisiae (strain ATCC 204508 / S288c)), Q03530. yeast membranes, quenched prenylated peptide cleavage fluorescence. calls only. 290,000 tested, 0.27% active. AID 2563, 2010;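 active means fall in fluorescence gain of 50% or more versus controls, with final raw signal at or below 3038400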;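 further: plate controls were neutral control wells for no effect and wells lacking membranes for full effect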
# Target sequence (Q03530 whole entry, looked up): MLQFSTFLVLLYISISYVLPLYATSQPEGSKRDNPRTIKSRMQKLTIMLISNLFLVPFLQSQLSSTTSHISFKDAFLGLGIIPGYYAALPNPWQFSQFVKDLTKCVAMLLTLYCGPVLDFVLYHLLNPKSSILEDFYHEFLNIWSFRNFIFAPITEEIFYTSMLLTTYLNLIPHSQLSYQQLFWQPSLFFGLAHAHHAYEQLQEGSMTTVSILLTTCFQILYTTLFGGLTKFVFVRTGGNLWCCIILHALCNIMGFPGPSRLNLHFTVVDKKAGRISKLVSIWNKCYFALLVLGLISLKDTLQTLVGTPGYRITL
# Kir21 block = inhibitors of mouse Kir2.1 inward-rectifier potassium channel | HEK293-Kir2.1, FluxOR thallium flux fluorescence; hits give low values | AID 1672, 2009 | 310,000 tested, 0.85% active | Inward rectifier potassium channel 2 (Mus musculus), P35561 | B-score at 10 µM;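 active means fluorescence ratio B-score at or below minus 3 SD of library scores, with starting-brightness B-score within 2 SD, cut at about -4.2 in these data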;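 further: channel flux triggered by added potassium and thallium sulfate stimulus; B-score of peak minus minimum fluorescence over baseline after thallium stimulus; more negative B-score means stronger Kir2.1 block with less thallium influx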
# CHT PAM = CHT positive allosteric modulators, primary screen, cell-based, membrane potential dye, choline EC20; CHT-expressing cells; hits give high values; LV-AA mutant CHT in HEK293 cells; 310,000 tested, 0.49% active; B-score at 10 µM; High affinity choline transporter 1 (Homo sapiens), Q9GZV3;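 active means initial fluorescence not abnormally high and integrated response B-score, plate-corrected, over 3 SD above library mean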
# CHT inh = inhibitors of human choline transporter CHT; High affinity choline transporter 1 (Homo sapiens), Q9GZV3; CHT-expressing cells, membrane potential dye, choline response; hits give low values; AID 488975, 2010; B-score at 10 µM; 310,000 tested, 0.86% active;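 active means B-score over 3 SD under the library average, and starting fluorescence ratio not unusually high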;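 further: choline stimulus applied at its EC90 after an EC20 pre-addition; B-score computed on integrated fluorescence ratio after choline addition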
# ANO1 block = TMEM16A chloride channel inhibitors, primary screen, cell-based, HTS. Anoctamin-1 (Mus musculus), Q8BHY3. HEK293 TMEM16A/YFP iodide influx fluorescence, ionomycin. normalized B-score (activity score, 25-100; higher = stronger inhibition) at 10 µM. 310,000 tested, 1.2% active;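 active means ratio plate-corrected score three or more library SD toward inhibition, starting fluorescence score within five deviations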;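 further: score derived from kinetic fluorescence span divided by baseline fluorescence per well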
# TMEM16A act = TMEM16A chloride channel activators or potentiators, primary screen, cell-based, HTS; B-score at 10 µM; HEK293 TMEM16A/YFP-H148Q/I152L, iodide quench fluorescence; hits give low values; 340,000 tested, 0.3% active; AID 623877, 2012;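 active means fluorescence-ratio B-score plate-corrected deviation score at least 3 library SD below zero, with starting fluorescence score within 5 deviations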;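 further: channel opened by trigger with iodide after compound preincubation; score built on the fluorescence ratio of max minus min over baseline; more negative score means more quench and so TMEM16A activation or potentiation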
# TMEM16A reconf = TMEM16A chloride channel inhibitors, confirmation, cell-based, re-confirmation; HEK293 TMEM16A/YFP-H148Q, iodide quench fluorescence; ionomycin added to raise cell calcium; 2,300 tested, 39% active; AID 652189, 2013; shares compounds with ANO1 block; inhibition, % at 10 µM;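 active means mean duplicate percent inhibition, scaled so buffer wells are 0 and the reference blocker 100, over three buffer SD above buffer mean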
# TMEM16A Ca cntr = calcium mobilization in TMEM16A/YFP HEK293 cells, confirmation, counter-screen for TMEM16A inhibitor project | 2,300 tested, 2% active | calcium response (% of ionomycin), % at 10 µM | Fluo4 calcium mobilization | shares compounds with ANO1 block;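 active means duplicate-averaged calcium signal over 20% of the ionomycin maximum, relative to buffer baseline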;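 further: each well's signal is peak minus trough fluorescence divided by its pre-addition baseline; 0% = buffer wells and 100% = ionomycin wells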
# YFP-HEK293 quench = iodide YFP quench changes in parental YFP-HEK293, counter-screen for TMEM16A inhibitor project, cell-based; YFP ratio F(max-min)/F0 at 10 µM; shares compounds with ANO1 block; AID 652233, 2013; ionomycin; 2,300 tested, under 10 active;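 active means yellow fluorescent protein signal ratio exceeding the buffer control mean by over 5 SD of those controls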;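 further: ratio is mean of duplicate wells from kinetic YFP trace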
# ClC-1 rat inh = ClC-1 chloride channel inhibition, selectivity assay for TMEM16A inhibitor project, cell-based, voltage-dependent ClC-1; shares compounds with ANO1 block; CHO ClC-1-YFP, iodide influx fluorescence quench; iodide control reads 0, buffer control 100; ratio percent, % at 10 µM; 2,300 tested, under 10 active;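 active means duplicate-mean ratio percent above the mean of iodide-only control wells, which defines zero, plus 5 of their SD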;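 further: higher percent means stronger block of ClC-1 iodide influx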
# The depositor's hits bear a star; i = inactive; x = no result shown. Shown are actives, neighbours in structure and some others; about 3.2% of the full set was active somewhere.
SMILES,Rce1 inhib,Kir21 block,CHT PAM,CHT inh,ANO1 block,TMEM16A act,TMEM16A reconf,TMEM16A Ca cntr,YFP-HEK293 quench,ClC-1 rat inh
COc1ccc2cc3cc(C(=O)NCc4ccc5c(c4)OCO5)oc3nc2c1,i,1.1,i,i,i,i,x,x,x,x
N#CC1=C(SCC(=O)NC2CC2)NC(=O)C(C#N)C12CCCCC2 (configuration not stated),i,-1.3,i,i,i,i,x,x,x,x
CCC(=O)c1ccc(OCC(=O)OCC(=O)Nc2ccc(C)c(S(=O)(=O)N3CCCCC3)c2)cc1,x,x,x,x,x,i,x,x,x,x
CCOc1cc(/C=C2/C(=O)N(c3ccccc3)N=C2C)ccc1OC(=O)c1cccs1,i,-0.95,i,i,25*,i,i,i,-1.1,-10
Cc1nc(-c2ccc(F)cc2)c(CC(=O)N(C)CC(=O)Nc2ccc(Br)cc2C)s1,i,0.97,i,i,i,i,x,x,x,x
CCN(c1cccc(C(F)(F)F)c1)S(=O)(=O)c1ccc2c(c1)CCN2C(=O)C1CC1,i,-0.02,i,i,100*,i,i,i,-1.2,-17
O=C(CCc1nc2ccccc2c(=O)[nH]1)NCCN1C(=O)S/C(=C\c2ccc(Cl)cc2Cl)C1=O,i,-0.03,i,i,25*,i,i,i,-1,-6
COC(=O)c1ccc(-n2c(C)cc(C(=O)CSc3ccc(NC(C)=O)cc3)c2C)cc1,i,-0.24,i,i,25*,i,24%*,i,-1.1,-4
CN(Cc1nc(-c2ccccn2)no1)S(=O)(=O)c1ccc(Br)cc1,i,0.28,i,i,i,i,x,x,x,x
Cc1ccc(Cn2ncc3c(N4CCN(Cc5ccc(Cl)cc5)CC4)ncnc32)cc1,i,1.1,i,i,25*,i,18%*,i,-1.1,-8
COc1cccc(OC)c1C(=O)Nc1cc(Cl)ccc1N1CCOCC1,i,-0.27,i,i,i,i,i,i,-1,-9
COC(=O)c1ccc(N2NC(=O)/C(=C/c3cc(OC)c(OC)c(OC)c3)C2=O)cc1,i,-2.8,i,i,i,i,x,x,x,x
Nc1cc(S(=O)(=O)Nc2ccc(Cl)cc2)ccc1N1CCOCC1,i,-0.48,i,i,25*,i,i,i,-1.1,-22
CCN(C(=O)CN1CCN(c2ccccc2F)CC1)c1c(N)n(Cc2ccccc2)c(=O)[nH]c1=O,i,0,i,i,100*,i,i,i,-0.96,-18
CCOC(=O)C1=C(C2=CCCCC2)c2ccc(OC)cc2N(S(=O)(=O)C(F)(F)F)C1C(=O)OCC (configuration not stated),x,x,x,x,x,i,x,x,x,x
NC(=O)c1ccc(NC(=O)C2CCCC2)cc1,x,0.95,i,i,i,i,x,x,x,x
O=C(c1ccco1)N1CCN(C(=O)c2ccccc2OCc2ccc(Cl)cc2)CC1,i,0.02,i,i,i,i,x,x,x,x
Cc1ccc(N/C(N)=N/c2nc(C)cc(N3CCCCC3)n2)c(C)c1,i,-2.9,i,i,100*,-6.3*,62%*,i,-0.92,-29
CCn1c(SCC(=O)Nc2cccc(OC)c2)nc2ccccc2c1=O,i,-0.07,i,i,i,i,x,x,x,x
O=C(CCNS(=O)(=O)c1ccc(OC(F)(F)F)cc1)N1CCN(C/C=C/c2ccccc2)CC1,i,0.96,i,i,25*,i,i,i,-1.1,-4
CC1(c2ccc(OC(F)F)cc2)NC(=O)N(CC(=O)NC2CCCC2)C1=O (configuration not stated),x,x,x,x,x,i,x,x,x,x
O=C1CSC(=S)N1N=Cc1c(O)ccc2ccccc12,x,x,x,x,x,i,x,x,x,x
O=C(NCCC(=O)N1CCN(c2ccc(F)cc2)CC1)c1ccco1,x,x,x,x,x,i,x,x,x,x
Cn1c(=O)c2ccccc2n(Cc2cccc(F)c2)c1=O,i,0.8,i,i,i,i,x,x,x,x
Cc1onc(-c2c(F)cccc2Cl)c1C(=O)NC(=S)NC1CCS(=O)(=O)C1 (configuration not stated),i,-0.05,i,i,i,i,x,x,x,x
SMILES,Rce1 inhib,Kir21 block,CHT PAM,CHT inh,ANO1 block,TMEM16A act,TMEM16A reconf,TMEM16A Ca cntr,YFP-HEK293 quench,ClC-1 rat inh
Cc1ccccc1-c1cc(C(=O)Nc2sc(C(=O)OC(C)C)c(C)c2C#N)c2ccccc2n1,i,-1.2,i,i,25*,i,68%*,i,-1.2,-20
CCCCNC(=S)Nc1ccc(SC(F)F)cc1,i,1.2,i,i,100*,i,54%*,i,-0.95,-16
COc1ccc(CN(C)C(=O)c2ccccc2OCc2c(C)noc2C)c(OC)c1,x,x,x,x,x,i,x,x,x,x
CCN(CC)c1c(-c2ccccc2)c2cc(C)ccc2[nH]c1=O,i,-0.42,i,i,25*,i,i,i,-1.1,-9
COc1ccc(C(=O)NCCc2ccc(C)cc2)cc1OC1CCN(C(C)=O)CC1,i,-0.66,i,i,i,i,x,x,x,x
CCN1CCN(c2cc(C)c3cc(NC(=S)N4CCCC(C)C4)ccc3n2)CC1 (configuration not stated),i,0.6,i,i,i,i,x,x,x,x
COc1ccc(NC(=O)CC2Nc3cccc4cccc(c34)NC2=O)cc1 (configuration not stated),i,-0.37,i,i,i,i,x,x,x,x
CNC(=S)N(Cc1cccs1)Cc1cc2ccc(OC)cc2[nH]c1=O,i,0.15,i,i,i,i,x,x,x,x
Cc1c(Cl)c(C(=O)NC2C3CC4CC(C3)CC2C4)nn1C (configuration not stated),i,0.69,i,i,100*,i,i,i,-0.96,-1
CN1c2ccsc2C(O)=C(C(=S)Nc2ccc(F)c(Cl)c2)S1(=O)=O,i,0.06,i,i,25*,i,21%*,i,-1.1,-10
